Data as given in PubChem BioAssay (NCI).
About 83,000 compounds went through this panel and 20% of them were active in at least one assay; those are over-represented in the sample as a whole.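 Single-dose data. Exposure time 48 hours. Values below 10 considered active.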 Activity calls are given as the source filed them.

What was measured:
Test in all cases: NCI-60 one-dose screen, 48 h (100 = growth as untreated, 0 = no growth, -100 = all killed)
Details in all cases: 10 µM unless noted
[1] = test system: SN12C renal
[2] = test system: UO-31 renal
[3] = test system: TK-10 renal
[4] = test system: ACHN renal
[5] = test system: CAKI-1 renal
[6] = test system: A498 renal
[7] = test system: CCRF-CEM leukemia
[8] = test system: MOLT-4 leukemia
[9] = test system: SR leukemia

Measured: growth

CN(C)/C=C1\SC(=Nc2ccc(Cl)cc2)NC1=O
inactive: [1] 92.1% | [2] 90.4% | [3] 111% | [4] 103% | [5] 96.1% | [6] 94.6% | [7] 106% | [8] 101% | [9] 123%

COc1ccc(Cn2c(Br)c3c(c2Br)-c2nc(N)sc2CC3)cc1
active: [7] 4.26% | [8] 4.01% | [9] 4.13%
inactive: [1] 41.2% | [2] 52.4% | [3] 71.1% | [4] 55.2% | [5] 39% | [6] 11.6%

COc1ccc(/C=C2\NC(=O)NC2=O)cc1O
inactive: [1] 99.7% | [2] 106% | [3] 109% | [4] 105% | [5] 85.6% | [6] 91.2% | [7] 97.6% | [8] 99.5% | [9] 102%

Clc1ccc(-c2nnc(COc3ccc(C4=NNC(c5ccco5)C4)cc3)o2)cc1 (centres undefined)
inactive: [1] 86.5% | [2] 67.3% | [3] 83.4% | [4] 94.9% | [5] 86.4% | [6] 83.8% | [7] 84.7% | [8] 85.5% | [9] 80.7%

O=C(N/N=C/c1ccccc1O)C(=O)Nc1ccc(F)cc1
inactive: [1] 44.5% | [2] 19.3% | [3] 53.8% | [4] 30.4% | [5] 22.7% | [6] 92.4% | [7] 23% | [8] 21.3% | [9] 23.3%

Cc1ccccc1CNC(=O)C1CN(c2ccc(Cl)cc2)N(c2ccc(Cl)cc2)C1=O (centres undefined)
inactive: [1] 90.8% | [2] 64.1% | [3] 91.3% | [4] 87.4% | [5] 71.6% | [6] 86.2% | [7] 84.3% | [8] 81.1% | [9] 59.8%

CCCCNc1nc(NC(C)(C)C)nc(NC(C)(C)C)n1
inactive: [1] 56.1% | [2] 37.4% | [3] 55.9% | [4] 62.9% | [5] 51.3% | [6] 45.4% | [7] 42.4% | [8] 39.1% | [9] 33.6%

O=c1[nH]nnc2c1ncn2C1OC(CO)C(O)C1O (centres undefined)
inactive: [1] 97.7% | [2] 36% | [3] 39.8% | [4] 30.2% | [5] 25.2% | [6] 86.7% | [7] 27.5% | [8] 26.3% | [9] 37.7%

CC(=O)O[C@@H]1/C=C/C(=O)N[C@@H](C)CCC/C=C/[C@@H]2CCC[C@H]21
inactive: [1] 102% | [2] 93.7% | [3] 112% | [4] 112% | [5] 98.9% | [6] 121% | [8] 93.6% | [9] 87.4%

CCOC(=O)c1cc2c(n1Cc1cc(OC)cc(OC)c1)-c1oncc1CCC2
inactive: [1] 38.3% | [2] 18.5% | [3] 56.6% | [4] 37.6% | [5] 42.2% | [8] 18%
active: [6] -14.5% | [7] 9.16% | [9] 9.52%

CCCCCCc1cc2cc(-c3nc4ccccc4[nH]3)c(=Nc3ccccc3C)oc2cc1O
active: [9] -14.5%
inactive: [1] 45.8% | [2] 20.3% | [3] 46.8% | [4] 51% | [6] 79.7% | [7] 25.3% | [8] 21%

CCCCCCc1cc2cc(-c3csc(/C=C/c4ccccc4)n3)c(=O)oc2cc1O
active: [6] -25.3% | [7] 2.21% | [8] 4.75% | [9] -7.16%
inactive: [1] 34.9% | [2] 13.5% | [3] 49% | [4] 41.6% | [5] 32.8%

COc1ccc(C2NCCc3c2[nH]c2ccccc32)cc1CN1CCN(c2ccc(F)cc2)CC1 (centres undefined)
active: [2] 2.15%
inactive: [1] 55.6% | [3] 56.6% | [4] 64.7% | [5] 28.8% | [7] 16.3% | [8] 23.6% | [9] 19.9%

C[n+]1c2ccccc2nc2ccc(NCCO)cc21
inactive: [1] 85.6% | [2] 45.8% | [3] 127% | [4] 83.7% | [5] 93.4% | [7] 64.5% | [8] 63.8% | [9] 60.3%

O=c1cc(NC2CCN(CCCc3ccccc3)CC2)c2cc(Cl)ccc2o1
active: [1] 6.09% | [2] -10.4% | [3] -13.9% | [5] -10.6% | [6] -19% | [7] 3.59% | [8] 1.27% | [9] -11.4%
inactive: [4] 10.3%

CN1CCN(c2nc(Nc3ccc(O)cc3)nc3ccccc23)CC1
inactive: [1] 63.8% | [2] 57.3% | [3] 71.9% | [4] 49.5% | [6] 85.2% | [7] 93.4% | [8] 98.4% | [9] 87%

O=C(/C=C/c1ccccn1)c1ccc(OCc2nnc(-c3ccc(Cl)cc3)o2)cc1
active: [2] -90.1% | [5] -25.7% | [9] -11.7%
inactive: [1] 33.2% | [3] 16.6% | [4] 27.3% | [6] 88.3% | [8] 17.2%

COC(=O)/C(CCC=C(C)C)=C1\[C@@H](OC(C)=O)C[C@@]2(C)[C@H]1C[C@@H](O)[C@H]1[C@@]3(C)CC[C@H](NCc4ccccc4)[C@@H](C)[C@@H]3CC[C@@]12C
inactive: [1] 75.6% | [2] 47.5% | [3] 111% | [4] 79.2% | [5] 72.5% | [6] 98.1% | [7] 50.9% | [8] 28.1%
active: [9] 0.245%

O=C(NC1CCCCC1)C(c1cccs1)N(CCc1ccccc1)C(=O)c1ccco1 (centres undefined)
inactive: [1] 92.2% | [2] 100% | [3] 94.5% | [4] 94.6% | [5] 83% | [6] 93% | [7] 93.8% | [8] 84.9% | [9] 85.8%

CCCCN1CCN(c2ccc3nc(-c4ccc5nc(-c6ccc(OC)c(OC)c6)[nH]c5c4)[nH]c3c2)CC1
inactive: [2] 50.7% | [3] 14.9%
active: [1] 7.75% | [4] 2.47% | [5] 2.32% | [7] 3.3% | [8] -14.3% | [9] -6.6%

CCOc1ccc(Nc2ccnc3cc(Cl)ccc23)cc1
inactive: [4] 10.9%
active: [1] 7.43% | [2] -12.8% | [3] 7.11% | [5] 2.27% | [7] 3.77% | [8] 4.04% | [9] 0.437%

COc1ccc(-c2nnc(COc3ccc(C(=O)/C=C/c4ccco4)cc3)o2)cc1
active: [9] 0.0515%
inactive: [1] 68.1% | [2] 53.5% | [3] 95.3% | [4] 85.9% | [5] 67.2% | [7] 10.7% | [8] 41.9%

O=Nc1c(O)ccc2ccccc12.O=Nc1c(O)ccc2ccccc12.O=Nc1c([O-])ccc2ccccc12.[Fe+3]
inactive: [1] 99.6% | [2] 60.2% | [3] 127% | [4] 102% | [5] 106% | [6] 105% | [7] 107% | [8] 110% | [9] 105%

O=c1oc2ccc(Br)cc2c(=O)n1-c1ccc(Br)cc1F
inactive: [3] 18.9%
active: [1] -1.73% | [2] -19.5% | [4] -6.06% | [5] -10.6% | [7] 9% | [8] -16.6%

COc1ccc(Nc2nc(N/N=C/c3ccc(O)cc3)nc(Nc3ccc([N+](=O)[O-])cc3)n2)cc1
inactive: [1] 103% | [2] 103% | [3] 115% | [4] 103% | [5] 123% | [7] 99.9% | [8] 108% | [9] 105%

COc1cc(/C=C2\CCC/C(=C\c3cc(CN4CCOCC4)c(O)c(OC)c3)C2=O)cc(CN2CCOCC2)c1O
inactive: [1] 29.3% | [2] 52.6% | [3] 53.8% | [4] 25.1% | [5] 46.1% | [7] 14.8% | [8] 11% | [9] 38%

CSc1nc2c(c(=O)[nH]1)N=C1c3ccccc3C(=O)C1C(c1ccccc1)N2 (centres undefined)
inactive: [1] 68.7% | [2] 70% | [3] 67.8% | [4] 48.7% | [6] 45.3% | [7] 29% | [8] 20%
active: [9] -35.6%

COc1cc(C(=O)Nc2ccc(-c3nc4ccccc4[nH]3)cc2)cc(OC)c1OC
inactive: [1] 45.4% | [2] 49.5% | [3] 60.1% | [4] 61.9% | [5] 55.9% | [7] 36.5% | [8] 41.3% | [9] 10.1%

COc1ccc(-n2c(C(O)c3ccccc3)n[nH]c2=S)cc1 (centres undefined)
inactive: [1] 88.2% | [2] 79.6% | [3] 101% | [4] 95.5% | [6] 103% | [7] 98.4% | [8] 83.4%
